Assay results reported in PubChem BioAssay (Tox21).
A number with no mark means an inactive call. Results filed as inconclusive are left out. Activity calls are given as the source filed them. Calls come from the whole dose curve; as a rule, active = well fitted curve in the direction sought with a large enough effect in the repeat runs; inconclusive = weak or mixed curves; inactive = no such curve, though single readings can be large; an effect the other way counts as inactive or inconclusive.

experiment: Caspase-3/7 induction in HepG2 cells by small molecules, qHTS assay (AID 1346978); conditions: HepG2 caspase-3/7 activation, Caspase-Glo luminescence, 17 h; series mostly up to 92.4 µM; caspase activation: at the top concentration; note: nearly all actives have a fitted effect of over 15% in size; note: potency is the fitted concentration of half-maximal effect
Method in brief: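 Wild-type HepG2 cells (2,000/well) were settled 5 h at 37 C, 5% CO2, then exposed to compounds in DMSO for 17 h. Caspase-3/7 activity was read by luminescence 30 min after adding Caspase-Glo 3/7 reagent at room temperature.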
% is set by controls: 0 for no effect and ±100 for the full control effect.

Structure (SMILES) | caspase activation | Potency
Nc1ccccc1O | -5.94% | –
c1cc(C(c2ccc(OCC3CO3)cc2)c2ccc(OCC3CO3)cc2)ccc1OCC1CO1 (stereo not drawn) | 10.7% | –
S=c1[nH]c2ccccc2s1 | -2.34% | –
Clc1ccc2cc3ccccc3cc2c1 | -2.63% | –
O=C1C=CC(=O)N1 | -21.6% | –
CCCCCCCCn1sc(Cl)c(Cl)c1=O | 0.845% | –
O=C(O)c1ccc(Cl)c(Cl)c1 | -0.54% | –
Nc1cc(C(F)(F)F)ccc1S | -0.164% [at 42.5 µM] | –
CO[Si](CCCNc1ccccc1)(OC)OC | 0.153% | –
O=C1Cc2cc(CCN3CCN(c4nsc5ccccc45)CC3)c(Cl)cc2N1 | -1.62% [at 42.5 µM] | –
O=c1cccccc1O | 0.864% | –
O=C1c2ccccc2Cc2ccccc21 | -11.1% | –
CN(C)CCCOC1(Cc2ccccc2)CCCCCC1 | 0.356% [at 42.5 µM] | –
NC(=NCCCCCCN=C(N)/N=C(\N)Nc1ccc(Cl)cc1)/N=C(\N)Nc1ccc(Cl)cc1 | – | inactive
C=C(C)C(=O)OCC[N+](C)(C)C | 0.433% | –
OCc1c[nH]c2ccccc12 | 0.575% | –
CCC1OCC(COc2ccc(Oc3ccccc3)cc2)O1 (stereo not drawn) | -7.31% | –
OCCCCCCCCCCCCBr | 2.81% | –
Cc1oc(-c2ccccc2)nc1CCC(=O)c1ccc(CC2SC(=O)NC2=O)cc1 (stereo not drawn) | -2.94% [at 42.5 µM] | –
CCOC(=O)c1nc(C(Cl)(Cl)Cl)n(-c2ccc(Cl)cc2Cl)n1 | -0.199% | –
O=C(OCC1CO1)C1CCCCC1C(=O)OCC1CO1 (stereo not drawn) | 2.08% | –
CC1=NC(C)OC1C (stereo not drawn) | -0.716% | –
CCCCCCCCOC(=O)c1ccc(O)cc1 | – | 27.3 µM (active)
COC(=O)c1cc(Cl)ccc1OC | -0.0242% [at 42.5 µM] | –

experiment: Caspase-3/7 induction in CHO-K1 cells by small molecules, qHTS cell viability counter screen (AID 1346979); conditions: CellTiter-Fluor fluorescence, 17 h; series mostly up to 92.4 µM; activity change, negative = cytotoxicity: at the top concentration; note: nearly all actives have a fitted effect of over 35% in size; note: potency is the fitted concentration of half-maximal effect
Method in brief: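 Following a 5hr settling period, CHO-K1 cells at 1,500 per well received DMSO-dissolved compounds. Cell viability was quantified 16hr later by CellTiter-Fluor fluorescence, measured after 1hr with reagent at 37C.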

Structure (SMILES) | Potency | activity change, negative = cytotoxicity
CCN(CCC#N)c1ccc(N=Nc2c(Cl)cc([N+](=O)[O-])cc2Cl)cc1 | 48.6 µM (active) | –
Oc1c(Cl)cc(Cl)c2cccnc12 | 11.9 µM (active) | –
O=C(OC[C@H]1O[C@@H](OC(=O)c2cc(O)c(O)c(OC(=O)c3cc(O)c(O)c(O)c3)c2)[C@H](OC(=O)c2cc(O)c(O)c(OC(=O)c3cc(O)c(O)c(O)c3)c2)[C@@H](OC(=O)c2cc(O)c(O)c(OC(=O)c3cc(O)c(O)c(O)c3)c2)[C@@H]1OC(=O)c1cc(O)c(O)c(OC(=O)c2cc(O)c(O)c(O)c2)c1)c1cc(O)c(O)c(OC(=O)c2cc(O)c(O)c(O)c2)c1 | 16.5 µM (active) | –
C/C=C(\C)C(=O)OCc1ccccc1 | – | 3.31%
CC(C)(C)CC(C)(C)c1ccc(OCCOCC[N+](C)(C)Cc2ccccc2)cc1 | 61.1 µM (active) | –
O=CC=C(c1ccccc1)c1ccccc1 | 54.9 µM (active) | –
COc1cc(/C=C/C(=O)O[C@H]2CC[C@]34C[C@]35CC[C@]3(C)[C@@H]([C@H](C)CCC=C(C)C)CC[C@@]3(C)[C@@H]5CC[C@H]4C2(C)C)ccc1O | – | -5.63% [at 42.5 µM]
C[C@H]1[C@H]2CC[C@H]3[C@@H]4CC=C5C[C@@H](N(C)C)CC[C@]5(C)[C@H]4CC[C@]23CN1C | – | -5.77% [at 42.5 µM]
CCc1oc2ccccc2c1C(=O)c1cc(Br)c(O)c(Br)c1 | – | -2.71% [at 42.5 µM]
Nc1ccccc1O | 24 µM (active) | –
c1cc(C(c2ccc(OCC3CO3)cc2)c2ccc(OCC3CO3)cc2)ccc1OCC1CO1 (stereo not drawn) | 61.1 µM (active) | –
S=c1[nH]c2ccccc2s1 | 64.8 µM (active) | –
Clc1ccc2cc3ccccc3cc2c1 | – | 3.77%
O=C1C=CC(=O)N1 | 5.59 µM (active) | –
CCCCCCCCn1sc(Cl)c(Cl)c1=O | 2.73 µM (active) | –
Nc1cc(C(F)(F)F)ccc1S | 26.6 µM (active) | –
CO[Si](CCCNc1ccccc1)(OC)OC | – | -0.341%
O=c1cccccc1O | 7.84 µM (active) | –
O=C1c2ccccc2Cc2ccccc21 | 30.9 µM (active) | –
CN(C)CCCOC1(Cc2ccccc2)CCCCCC1 | – | -0.567% [at 42.5 µM]
NC(=NCCCCCCN=C(N)/N=C(\N)Nc1ccc(Cl)cc1)/N=C(\N)Nc1ccc(Cl)cc1 | 24.2 µM (active) [middle of 5 runs] | –
C=C(C)C(=O)OCC[N+](C)(C)C | 68.3 µM (active) | –
OCc1c[nH]c2ccccc12 | 64.8 µM (active) | –
CCC1OCC(COc2ccc(Oc3ccccc3)cc2)O1 (stereo not drawn) | – | -7.89%
Cc1oc(-c2ccccc2)nc1CCC(=O)c1ccc(CC2SC(=O)NC2=O)cc1 (stereo not drawn) | 21.1 µM (active) | –
CCOC(=O)c1nc(C(Cl)(Cl)Cl)n(-c2ccc(Cl)cc2Cl)n1 | 54.5 µM (active) | –
O=C(OCC1CO1)C1CCCCC1C(=O)OCC1CO1 (stereo not drawn) | 68.7 µM (active) | –
CC1=NC(C)OC1C (stereo not drawn) | – | -11.5%
CCCCCCCCOC(=O)c1ccc(O)cc1 | 24.3 µM (active) | –
COC(=O)c1cc(Cl)ccc1OC | – | 3.78% [at 42.5 µM]

experiment: Caspase-3/7 induction in CHO-K1 cells by small molecules, qHTS assay (AID 1346980); conditions: CHO-K1 caspase-3/7 induction, Caspase-Glo luminescence, 17 h; series mostly up to 92.4 µM; caspase-3/7 activation: at the top concentration; note: nearly all actives have a fitted effect of over 15% in size
Method in brief: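 Wild-type cells were seeded at 1,500 per well and settled 5 hr at 37 C, 5% CO2, then exposed to DMSO-dissolved compounds for 17 hr. Caspase-Glo 3/7 reagent was added, and luminescence was read after 30min at room temperature.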

Structure (SMILES) | caspase-3/7 activation | Potency
CCN(CCC#N)c1ccc(N=Nc2c(Cl)cc([N+](=O)[O-])cc2Cl)cc1 | 0.606% | –
CCCCC(CC)COP(=O)(O)OCC(CC)CCCC (stereo not drawn) | – | inactive
C/C(=C(/OCCOc1ccc(Cl)cc1)c1ccc(Cl)cc1Cl)n1ccnc1 | -3.13% [at 42.5 µM] | –
Oc1c(Cl)cc(Cl)c2cccnc12 | -0.0002% [at 42.5 µM] | –
COc1cc(/C=C/C(=O)O[C@H]2CC[C@]34C[C@]35CC[C@]3(C)[C@@H]([C@H](C)CCC=C(C)C)CC[C@@]3(C)[C@@H]5CC[C@H]4C2(C)C)ccc1O | 12.8% [at 42.5 µM] | –
C[C@H]1[C@H]2CC[C@H]3[C@@H]4CC=C5C[C@@H](N(C)C)CC[C@]5(C)[C@H]4CC[C@]23CN1C | -1.48% [at 42.5 µM] | –
CCc1oc2ccccc2c1C(=O)c1cc(Br)c(O)c(Br)c1 | 0.418% [at 42.5 µM] | –
CC(C)=CCOc1ccc(/C=C/C(=O)c2ccc(OCC=C(C)C)cc2OCC(=O)O)cc1 | -0.542% [at 42.5 µM] | –
Nc1ccccc1O | -4.62% | –
Clc1ccc2cc3ccccc3cc2c1 | -2.59% | –
O=C1C=CC(=O)N1 | -6.63% | –
CCCCCCCCn1sc(Cl)c(Cl)c1=O | -6.29% | –
O=C(O)c1ccc(Cl)c(Cl)c1 | -1.15% | –
CO[Si](CCCNc1ccccc1)(OC)OC | 1.36% | –
O=C1Cc2cc(CCN3CCN(c4nsc5ccccc45)CC3)c(Cl)cc2N1 | 0.229% [at 42.5 µM] | –
O=C1c2ccccc2Cc2ccccc21 | -6.13% | –
CN(C)CCCOC1(Cc2ccccc2)CCCCCC1 | 1.09% [at 42.5 µM] | –
NC(=NCCCCCCN=C(N)/N=C(\N)Nc1ccc(Cl)cc1)/N=C(\N)Nc1ccc(Cl)cc1 | – | inactive
OCc1c[nH]c2ccccc12 | 0.489% | –
CCC1OCC(COc2ccc(Oc3ccccc3)cc2)O1 (stereo not drawn) | -3.65% | –
OCCCCCCCCCCCCBr | -2.01% | –
Cc1oc(-c2ccccc2)nc1CCC(=O)c1ccc(CC2SC(=O)NC2=O)cc1 (stereo not drawn) | -2.07% [at 42.5 µM] | –
CCOC(=O)c1nc(C(Cl)(Cl)Cl)n(-c2ccc(Cl)cc2Cl)n1 | -0.0008% | –
CC1=NC(C)OC1C (stereo not drawn) | 0.0379% | –
